The record followed here is PubChem BioAssay (NCATS).

“And” between values parts separate entries of the source, which are not always exact repeats. Identical values can stand only once. Records with an inconclusive call do not appear. The source made the active and inactive calls. Unless noted, calls come from the whole dose curve; as a rule, active = well fitted inhibition curve with a large enough effect; inconclusive = small, poorly fitted or top-dose-only effect; inactive = flat fitted curve, though single readings scatter.

Sequence of DNA dC->dU-editing enzyme APOBEC-3G (Homo sapiens) (Q9HC16 whole entry, looked up): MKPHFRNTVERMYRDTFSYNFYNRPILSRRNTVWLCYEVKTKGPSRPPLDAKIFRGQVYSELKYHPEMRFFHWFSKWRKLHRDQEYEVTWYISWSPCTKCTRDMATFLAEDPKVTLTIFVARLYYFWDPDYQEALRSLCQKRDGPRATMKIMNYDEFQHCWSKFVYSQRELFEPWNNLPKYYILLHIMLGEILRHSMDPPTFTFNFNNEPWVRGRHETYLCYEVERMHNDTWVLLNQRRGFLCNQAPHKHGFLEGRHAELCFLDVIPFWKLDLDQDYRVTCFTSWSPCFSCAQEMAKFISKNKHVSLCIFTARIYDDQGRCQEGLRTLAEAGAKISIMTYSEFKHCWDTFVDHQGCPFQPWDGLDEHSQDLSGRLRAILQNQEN

The target of one assay is Ubiquitin carboxyl-terminal hydrolase 1 (Homo sapiens) (UniProt O94782). The assay can be described thus: Inhibitors of USP1/UAF1: Pilot qHTS (AID 504865).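 For activity change, negative = inhibition: rhodamine fluorescence freed from ubiquitin-rhodamine substrate followed over time; top concentration of the series differs between compounds; % is set by controls: 0 for no effect and ±100 for the full control effect.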 Note: nearly all actives have a fitted effect of over 35% in size. Note: potency is the fitted concentration of half-maximal effect. To be noted: purified USP1/UAF1, Ub-rhodamine cleavage fluorescence; series mostly up to 114 µM; activity change, negative = inhibition: at the top concentration. In outline: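 USP1/UAF1 complex (1nM) preincubated with compound 15 min at room temperature, then Ub-Rho substrate (150nM final) added. Fluorescence read kinetically at 480/540 nm, 6 reads every 60 seconds. Buffer: 50mM HEPES pH 7.8, 0.5mM EDTA, 0.1 mg/ml BSA, 1mM TCEP, 0.01% Tween-20.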
Sequence of Ubiquitin carboxyl-terminal hydrolase 1 (Homo sapiens) (O94782 whole entry, looked up): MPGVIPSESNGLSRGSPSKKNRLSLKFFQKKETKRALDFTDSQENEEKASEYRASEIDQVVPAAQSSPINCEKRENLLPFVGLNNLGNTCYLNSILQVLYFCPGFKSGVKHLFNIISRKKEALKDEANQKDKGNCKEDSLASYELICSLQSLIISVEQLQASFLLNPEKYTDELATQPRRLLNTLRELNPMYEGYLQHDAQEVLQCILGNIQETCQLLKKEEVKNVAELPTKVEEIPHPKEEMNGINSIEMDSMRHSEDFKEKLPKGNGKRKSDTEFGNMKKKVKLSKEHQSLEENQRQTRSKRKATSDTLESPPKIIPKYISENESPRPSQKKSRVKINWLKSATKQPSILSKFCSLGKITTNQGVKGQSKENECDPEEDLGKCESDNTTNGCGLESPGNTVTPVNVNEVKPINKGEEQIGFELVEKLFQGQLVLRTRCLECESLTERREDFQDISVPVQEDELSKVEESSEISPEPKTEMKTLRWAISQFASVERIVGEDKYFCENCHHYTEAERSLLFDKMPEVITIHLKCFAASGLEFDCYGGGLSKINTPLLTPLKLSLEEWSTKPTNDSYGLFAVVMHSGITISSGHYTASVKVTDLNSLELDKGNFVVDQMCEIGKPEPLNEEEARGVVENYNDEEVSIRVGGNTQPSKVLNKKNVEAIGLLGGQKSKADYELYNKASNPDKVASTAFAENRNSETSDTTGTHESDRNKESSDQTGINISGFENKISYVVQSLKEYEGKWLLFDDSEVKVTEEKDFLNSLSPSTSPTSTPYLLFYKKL
In general terms: qHTS replaces the single test concentration by a dilution series.
Regarding `CCCOc1ccc2nc(NC(=O)OC)sc2c1`, the “activity change, negative = inhibition” value is 0.84% (inactive).

On to `O=C(O)CC(O)(CC(=O)O)C(=O)O`, for which the “activity change, negative = inhibition” value was -4.88% (inactive).

Consider `CN(C)CCCn1cc(C2=C(c3c[nH]c4ccccc34)C(=O)NC2=O)c2ccccc21`, for which the Potency was 50.1 µM (active).

Consider `CN[C@H]1CC[C@@H](c2ccc(Cl)c(Cl)c2)c2ccccc21`, for which the “activity change, negative = inhibition” value was -6.75% (inactive).

On to `NCCCC(=O)O`, for which the Potency entry was “inactive”.

On to `COc1cc(C[C@H]2C(=O)OC[C@@H]2Cc2ccc(OC)c(OC)c2)ccc1O`, for which the “activity change, negative = inhibition” value was -8.04% (inactive).

Consider `COC1C(OC(=O)/C=C/C=C/C=C/C=C/C(=O)O)CCC2(CO2)C1C1(C)OC1CC=C(C)C` (centres undefined), for which the “activity change, negative = inhibition” value was -9.07% (inactive).

Regarding `C1CNCCN1`, the “activity change, negative = inhibition” value is -4.88% (inactive).

Another assay has as its target DNA dC->dU-editing enzyme APOBEC-3G (Homo sapiens) (UniProt Q9HC16). Briefly: qHTS for inhibitors of Vif-A3G interactions: Validation (AID 588379). Note: 0% is about no effect. The conditions noted are these: Vif-A3G protein interaction assay; series mostly up to 46.1 µM; activity change, negative = inhibition: at the top concentration. In outline:
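Yellow fluorescence (Ex 488, Em 500-530) of Vif-coexpressing HeLa A3G-eYFP cells, scanned by Acumen cytometer, reports blocked A3G degradation. Cells plated at 700/well overnight at 37 deg C before compound addition, then a further overnight compound incubation at 37 deg C.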
For the compound `CC(=O)C1=C(O)C=C2Oc3c(C(C)=O)c(O)c(C)c(O)c3[C@]2(C)C1=O`, the “activity change, negative = inhibition” value was 0.756% (inactive).

For the compound `Cc1ccc(OC[C@H](O)[C@H](C)NC(C)C)c2c1CCC2`, the “activity change, negative = inhibition” value is -6.4% (inactive).

For `CCc1ccccc1OC[C@@H](O)CN[C@H]1CCCc2ccccc21`, the “activity change, negative = inhibition” value is 0.162% (inactive).

Turning to `CN(C)CCCn1cc(C2=C(c3c[nH]c4ccccc34)C(=O)NC2=O)c2ccccc21`, the “activity change, negative = inhibition” value was 3.02% (inactive).

On to `NCCCC(=O)O`, for which the “activity change, negative = inhibition” value was 0.409% (inactive).

For the compound `COc1cc(C[C@H]2C(=O)OC[C@@H]2Cc2ccc(OC)c(OC)c2)ccc1O`, the “activity change, negative = inhibition” value was -2.22% (inactive).

On to `COc1ccc2[nH]c(=O)c3c(c2c1)OC(C)(C)C=C3`, for which the “activity change, negative = inhibition” value was -5.77% (inactive).

The target in a further assay is Estrogen receptor (Homo sapiens) (UniProt P03372). Briefly: qHTS assay for small molecule agonists of estrogen receptor alpha signaling (AID 588514; calls by dose curve; note: nearly all actives have a fitted effect of over 70% in size; note: potency is the fitted concentration of half-maximal effect;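 for activation: 0% = vehicle only and 100% = reference agonist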). To be noted: ER-alpha-UAS-bla HEK293, beta-lactamase ratio, 18 h; series mostly up to 76.8 µM; activation: at the top concentration. In outline: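 Read-out: CCF4 fluorescence from a beta-lactamase reporter in ER-alpha-UAS-bla HEK 293 cells after 18 hrs of compound exposure at 37 C. Normalized to 20 nM 17-beta-estradiol (100%) and DMSO (0%).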
Sequence of Estrogen receptor (Homo sapiens) (P03372 whole entry, looked up): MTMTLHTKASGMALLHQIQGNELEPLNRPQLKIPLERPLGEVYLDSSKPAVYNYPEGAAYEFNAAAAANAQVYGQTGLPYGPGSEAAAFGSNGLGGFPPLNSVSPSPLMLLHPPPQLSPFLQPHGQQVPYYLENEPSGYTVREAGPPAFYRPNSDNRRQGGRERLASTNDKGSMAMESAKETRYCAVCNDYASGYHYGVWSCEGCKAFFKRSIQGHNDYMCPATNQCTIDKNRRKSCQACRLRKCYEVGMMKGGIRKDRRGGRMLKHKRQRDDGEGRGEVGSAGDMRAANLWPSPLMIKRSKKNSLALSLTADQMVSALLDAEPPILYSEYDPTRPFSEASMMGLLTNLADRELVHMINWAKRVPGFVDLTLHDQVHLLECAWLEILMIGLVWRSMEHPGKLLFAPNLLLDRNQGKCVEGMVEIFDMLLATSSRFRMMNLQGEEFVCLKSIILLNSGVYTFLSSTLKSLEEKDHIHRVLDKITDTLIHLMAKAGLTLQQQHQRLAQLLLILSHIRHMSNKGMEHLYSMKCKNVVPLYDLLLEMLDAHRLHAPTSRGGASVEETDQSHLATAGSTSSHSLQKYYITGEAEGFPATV
As to `O=S(=O)(c1ccccc1)N(CC(F)(F)F)c1ccc(C(O)(C(F)(F)F)C(F)(F)F)cc1`, the “activation” value was -4.24% (inactive).

In the case of `O=C(O)CC(O)(CC(=O)O)C(=O)O`, the Potency entry is “inactive”.

In the case of `COC(C)=O`, the “activation” value was -0.11% (inactive).

Take `CC(=O)S[C@@H]1CC2=CC(=O)CC[C@]2(C)[C@H]2CC[C@@]3(C)[C@@H](CC[C@@]34CCC(=O)O4)[C@H]12`: the “activation” value was 22.2% (inactive).

Regarding `C=Cc1ccccc1`, the Potency result is “inactive”.

Turning to `CCCCCCCC/C=C\CCCCCCCC(=O)OC[C@@H](O)[C@H]1OC[C@H](O)[C@H]1O`, the Potency is 2 µM (active).

The target of another assay is Glucocorticoid receptor (Homo sapiens) (UniProt P04150). Briefly: qHTS assay for small molecule agonists of glucocorticoid receptor signaling (AID 588532; active = well fitted curve in the direction sought with a large enough effect in the signal ratio, with a control signal flat; the % refers to the signal ratio;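 note: 100% = dexamethasone at 0.1 µM and 0% = DMSO only wells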). To be noted: HeLa MMTV-bla, beta-lactamase ratio, agonist, 18 h; stronger effect = higher value; percent of dexamethasone control, DMSO zero. In outline: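 MMTV-bla HeLa, beta-lactamase reporter; medium with 1% charcoal/dextran-stripped FBS; cpds up to 92 uM, 18 h, 37 C; CCF4 readout 460/530 nm; Hill fit → EC50, efficacy vs 0.1 uM dexamethasone = 100%.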
Sequence of Glucocorticoid receptor (Homo sapiens) (P04150 whole entry, looked up): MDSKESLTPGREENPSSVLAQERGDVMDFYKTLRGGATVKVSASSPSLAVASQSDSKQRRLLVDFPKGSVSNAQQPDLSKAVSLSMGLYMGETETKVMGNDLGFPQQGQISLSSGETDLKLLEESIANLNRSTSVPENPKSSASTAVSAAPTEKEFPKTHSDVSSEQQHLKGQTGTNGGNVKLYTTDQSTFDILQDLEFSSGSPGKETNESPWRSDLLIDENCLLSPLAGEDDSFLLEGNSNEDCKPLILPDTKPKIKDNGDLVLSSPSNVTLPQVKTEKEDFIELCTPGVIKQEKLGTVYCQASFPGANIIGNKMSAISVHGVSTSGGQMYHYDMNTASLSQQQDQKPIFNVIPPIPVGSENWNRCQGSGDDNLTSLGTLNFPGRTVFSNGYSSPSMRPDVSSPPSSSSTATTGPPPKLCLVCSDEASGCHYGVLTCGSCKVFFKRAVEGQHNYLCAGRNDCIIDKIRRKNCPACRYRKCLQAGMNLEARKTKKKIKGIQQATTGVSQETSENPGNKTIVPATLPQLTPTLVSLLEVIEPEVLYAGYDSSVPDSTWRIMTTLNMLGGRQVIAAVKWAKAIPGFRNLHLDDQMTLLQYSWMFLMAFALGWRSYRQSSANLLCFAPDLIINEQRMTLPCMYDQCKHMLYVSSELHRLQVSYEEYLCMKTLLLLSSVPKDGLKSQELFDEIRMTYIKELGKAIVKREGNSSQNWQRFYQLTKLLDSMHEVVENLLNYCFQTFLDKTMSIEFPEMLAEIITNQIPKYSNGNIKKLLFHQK
Turning to `O=S(=O)(c1ccccc1)N(CC(F)(F)F)c1ccc(C(O)(C(F)(F)F)C(F)(F)F)cc1`, the activation is 3.66% (inactive).

Take `CN(C)Cc1ccccc1`: the activation was -2.09% (inactive).

Turning to `CCCCCCCCCC(=O)O`, the activation is -0.446% (inactive).

For `COC(C)=O`, the activation was -4.63% (inactive).

Turning to `CC(=O)S[C@@H]1CC2=CC(=O)CC[C@]2(C)[C@H]2CC[C@@]3(C)[C@@H](CC[C@@]34CCC(=O)O4)[C@H]12`, the activation is -13.6% (inactive).

Another assay has the same target. The assay can be described thus: qHTS assay for small molecule antagonists of glucocorticoid receptor signaling (AID 588533; active = well fitted inhibition curve with a large enough effect in the signal ratio, with a control signal flat, not every such curve was filed as active; the % refers to the signal ratio;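 note: cells stimulated with 2 nM dexamethasone as agonist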; note: potency is the fitted concentration of half-maximal effect; for activity change, negative = inhibition: % is set by controls: 0 for no effect and ±100 for the full control effect). The conditions noted are these: HeLa MMTV-bla, GRE beta-lactamase ratio, antagonist mode, 18 h; series mostly up to 76.8 µM; activity change, negative = inhibition: at the top concentration. In outline: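 Antagonist-mode qHTS: compound titrations added to GRE-bla HeLa cells, then dexamethasone 2 nM final; 18 h, 37 C. CCF4 FRET fluorescence normalized to dexamethasone and DMSO; IC50 from Hill fit.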
Regarding `O=S(=O)(c1ccccc1)N(CC(F)(F)F)c1ccc(C(O)(C(F)(F)F)C(F)(F)F)cc1`, the Potency was 39.8 µM (active).

With `O=C(O)CC(O)(CC(=O)O)C(=O)O`, the Potency entry was “inactive”.

Regarding `CN(C)Cc1ccccc1`, the “activity change, negative = inhibition” value is -0.915% (inactive).

For `CCCCCCCCCC(=O)O`, the Potency entry is “inactive”.

Turning to `COC(C)=O`, the “activity change, negative = inhibition” value was 13% (inactive).

Take `CCCCCCCC/C=C\CCCCCCCC(=O)OC[C@@H](O)[C@H]1OC[C@H](O)[C@H]1O`: the “activity change, negative = inhibition” value is -12.5% (inactive).

Tested on in a further assay: not listed separately
Briefly: qHTS assay for small molecule antagonists of peroxisome proliferator-activated receptor delta signaling (AID 588535).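 Note: cells co-treated with a PPAR-delta agonist as stimulator during compound exposure.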 To be noted: HEK293T PPARd-UAS-bla, beta-lactamase FRET ratio, 18 h; 460 nm channel. In outline: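 Compounds tested in titration on PPAR-delta-UAS-bla HEK293T cells grown in charcoal/dextran-stripped serum (2%); beta-lactamase activity read via CCF4 emission at 460 and 530 nm.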
For the compound `O=S(=O)(c1ccccc1)N(CC(F)(F)F)c1ccc(C(O)(C(F)(F)F)C(F)(F)F)cc1`, the max response is -29.6%.

Consider `O=C(O)CC(O)(CC(=O)O)C(=O)O`, for which the max response was -9.3% and -1.59% and -15.8%.

In the case of `CN(C)Cc1ccccc1`, the max response is -30.1%.

Take `CCCCCCCCCC(=O)O`: the max response worked out at 24%.

Take `COC(C)=O`: the max response worked out at 27.1%.

With `C=Cc1ccccc1`, the max response was -7.04% and -9%.

Consider `CCCCCCCC/C=C\CCCCCCCC(=O)OC[C@@H](O)[C@H]1OC[C@H](O)[C@H]1O`, for which the max response is -7.22%.
